This is an account of results in PubChem BioAssay (NCI).

Values joined by “and” are separate entries in the source; they are usually repeats but may differ in a detail not shown here. Equal entries are not always repeated. The panel holds about 79,000 compounds, 15% with a hit somewhere; the sample as a whole holds those more often. More than one record can exist for a structure, and the calls need not agree. Active and inactive are the calls of the source. No stated cut-off is given here; in the data, active means growth inhibition above about 70%; inactive means the rest.

The experiment in a line: NCI Yeast Anticancer Drug Screen. Data for the bub3 strain (AID 167). Particulars: S. cerevisiae bub3 mutant strain, at 50.0 µM, stronger effect = higher value. A digest of the protocol:
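Steps: expose the mutant yeast strain to compound; grow alongside vehicle-treated cultures; measure growth; express inhibition against the vehicle cultures.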
As for `CS(=O)(=O)SCc1ccc([N+](=O)[O-])cc1`, the growth inhibition is 98.8% (active).
As to `Cc1csc(=S)n1OC(=O)NC1CCCCC1`, the growth inhibition was 91.8% (active).
Regarding `CCOc1ccc(NC(=O)C2=C(C)NC(C)=C(C(=O)Nc3ccc(OCC)cc3)C2c2cccc([N+](=O)[O-])c2)cc1`, the growth inhibition was 41% (inactive).
For `CC(C)(C)N=C(NO)c1ccccc1`, the growth inhibition is 0.3% (inactive).
Turning to `CCCCC/C(=C(\C#N)C(=O)OCC)c1ccccc1`, the growth inhibition is 52.4% (inactive).
With `O=C(NCCCl)Sc1ccc(Cl)cc1` the figure was 96.2% (active); with `O=C1Nc2ccc(Br)cc2C1=Nc1ccc2c(c1)OCO2`, 52.5% (inactive); with `CCC(C)OC(=O)Nc1ccc(C)c(NC(=O)OC(C)CC)c1` (centres undefined), 75% (active).
On to `O=C(O)c1cc2ccc(Cl)cc2c(O)c1C1=CCCCC1`, for which the growth inhibition was 60.4% (inactive).
Regarding `CN(C)Cc1cc(N=Nc2ccc(Cl)cc2)ccc1OC(=O)c1ccccc1`, the growth inhibition is 98.5% (active).
For `CN1CCN(C(=O)/C=C/C(=O)c2ccccc2)CC1`, the growth inhibition was 82.5% (active).
In the case of `CCCC/C=C/C(C)(C(=O)OCC)C(=O)OCC`, the growth inhibition is 67.8% (inactive).
As for `Cc1nc(-c2cc3cc([N+](=O)[O-])ccc3oc2=O)cs1`, the growth inhibition was 89.4% (active).
The value for `Cc1nc2ccccc2nc1NNc1ccccc1` was 74% (active); that for `CN(C)[C@@H]1C(=O)C(C(N)=O)=C(O)[C@@]2(O)C(=O)C3=C(O)c4c(O)cccc4C[C@H]3C[C@@H]12` was 89% (active).
In the case of `COc1ccc(NC(=O)CC2SC(=Nc3ccccc3C)NC2=O)c([N+](=O)[O-])c1` (centres undefined), the growth inhibition was 34.7% (inactive).
Take `COc1cc(O)c2c(c1O)C(=O)c1cc(C)ncc1C2=O`: the growth inhibition was 75.9% (active).
The value for `CSc1nnc(SC)nn1` was 93.1% (active); that for `COc1cc(/C=C2\CCC/C(=C\c3ccc(O)c(OC)c3)C2=O)ccc1O` was -24.9% (inactive) and 44% (inactive); that for `CN(C)CCNC(=O)c1cccc2cc([N+](=O)[O-])ccc12` was 82.8% (active).
`CCC(C)(C)c1ccc(Oc2cccc(C(=O)O)c2)cc1`: the growth inhibition is 71.8% (active).
Regarding `CCCCCCSc1ncnc2[nH]ncc12`, the growth inhibition was 93% (active).
As to `CC(=O)Nc1ccc(/C=C/[N+](=O)[O-])cc1`, the growth inhibition is 68.8% (inactive).
On to `CCOC(=O)c1[nH]n(-c2ccccc2)c(=O)c1C=NC(=S)C(N)=S`, for which the growth inhibition was 60.2% (inactive).
In the case of `CCCC(O)C1CC(C(C)C)CCC1C` (centres undefined), the growth inhibition is 92.3% (active).
As for `O=[n+]1c2ccccc2n([O-])c2cc(Br)ccc21`, the growth inhibition is 99.4% (active).
With `CN(C)CCNC(=O)c1cccc2c1Oc1c(cccc1[N+](=O)[O-])O2`, the growth inhibition was 0.95% (inactive).
With `Nc1ncc(-c2ccc(Br)cc2)s1`, the growth inhibition is 89.8% (active).
On to `Cc1cc2cc3cc(C)c(N)cc3nc2cc1N`, for which the growth inhibition was 77.8% (active).
Regarding `CC12C(=O)OC(=O)C(c3ccccc31)c1ccccc12`, the growth inhibition is 68.1% (inactive).
`c1ccc2c(OCC3CO3)cccc2c1` (centres undefined): the growth inhibition was 13.2% (inactive).
As to `CCOC(=N)c1ccc(O)c(OC)c1`, the growth inhibition was 86.6% (active).
In the case of `Nc1cc(N)c(N=Nc2cccc3c(S(=O)(=O)O)cccc23)cc1N=Nc1cc([N+](=O)[O-])ccc1O`, the growth inhibition was 70.8% (active).
Consider `COC(=O)Oc1cc(Cl)c(Cl)cc1Cl`, for which the growth inhibition is 36% (inactive).
Turning to `O=C(O)C1CC(c2ccccc2)=NN1c1ccccc1` (centres undefined), the growth inhibition is 46% (inactive).
The value for `COc1cc([C@@H]2c3cc4c(cc3[C@@H](Nc3ccc(NC(=O)c5cc([N+](=O)[O-])cn5C)cc3)[C@H]3COC(=O)[C@H]23)OCO4)cc(OC)c1O` was 26.8% (inactive) and 51.2% (inactive); that for `O=C(O)c1ccccc1/C=N/N=C1c2ccccc2-c2ccccc21` was 48.5% (inactive).
Take `O=C1CC(=O)c2ccccc21`: the growth inhibition is 67.9% (inactive).
The value for `Nc1ncnc2c1ncn2C1OC(CO)CC1O` (centres undefined) was 89.3% (active) and -3.15% (inactive) and 83% (active).
